In the supplement of paper PMC10849652:
The full data set covers some 7,900 targets. This sample favours those with a hit. About 0.6% of all pairs of compound and target were hits. A number with no mark means an inactive call.

Compound: CC1=NC(=CC=C1)C2=C(N=C(N2)C(C)(C)C)C3=CC4=NC=CN=C4C=C3
Test: log2 fold change, soluble protein after heating vs DMSO (PISA); higher = thermal stabilisation; K562 cells, 10 uM, 30 min; active = over 0.2 and 3.5 SD of the protein, either way, in both replicates (recomputed)
In short: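 For each measurement, 10 μM compound was applied for 30 min to K562 cells at 2×10^6 cells/mL. Aliquots were heated for 3 min across 48°C-58°C, pooled, and extracted in PBS with 0.5% NP-40 at 4°C; the supernatant after 21,000xg for 90 min was soluble protein. This was quantified by TMTpro 16plex LC-MS/MS with channel sums equalised, and thermal stability was reported relative to control samples from duplicates, on a log2 fold-change scale.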

Sequence of UniProt Q9Y5K5 (Q9Y5K5 whole entry, looked up): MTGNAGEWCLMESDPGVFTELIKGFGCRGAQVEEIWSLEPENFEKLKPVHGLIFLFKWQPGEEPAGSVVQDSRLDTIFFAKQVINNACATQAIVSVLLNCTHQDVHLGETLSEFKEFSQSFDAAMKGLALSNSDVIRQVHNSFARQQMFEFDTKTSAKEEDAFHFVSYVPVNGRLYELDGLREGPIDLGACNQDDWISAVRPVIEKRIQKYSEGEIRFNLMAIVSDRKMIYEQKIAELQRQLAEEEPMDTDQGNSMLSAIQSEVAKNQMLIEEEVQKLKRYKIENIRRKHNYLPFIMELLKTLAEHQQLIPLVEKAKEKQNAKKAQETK
Sequence of UniProt Q5U3C3 (Q5U3C3 whole entry, looked up): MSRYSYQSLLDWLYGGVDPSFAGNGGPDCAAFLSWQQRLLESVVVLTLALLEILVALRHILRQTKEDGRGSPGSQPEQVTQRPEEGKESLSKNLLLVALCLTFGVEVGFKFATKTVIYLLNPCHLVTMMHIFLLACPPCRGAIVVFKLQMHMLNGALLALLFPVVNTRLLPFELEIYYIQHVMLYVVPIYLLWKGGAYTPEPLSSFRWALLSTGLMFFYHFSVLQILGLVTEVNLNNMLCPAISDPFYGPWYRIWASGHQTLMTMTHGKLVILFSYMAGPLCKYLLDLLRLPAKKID
Sequence of UniProt P49815 (P49815 whole entry, looked up): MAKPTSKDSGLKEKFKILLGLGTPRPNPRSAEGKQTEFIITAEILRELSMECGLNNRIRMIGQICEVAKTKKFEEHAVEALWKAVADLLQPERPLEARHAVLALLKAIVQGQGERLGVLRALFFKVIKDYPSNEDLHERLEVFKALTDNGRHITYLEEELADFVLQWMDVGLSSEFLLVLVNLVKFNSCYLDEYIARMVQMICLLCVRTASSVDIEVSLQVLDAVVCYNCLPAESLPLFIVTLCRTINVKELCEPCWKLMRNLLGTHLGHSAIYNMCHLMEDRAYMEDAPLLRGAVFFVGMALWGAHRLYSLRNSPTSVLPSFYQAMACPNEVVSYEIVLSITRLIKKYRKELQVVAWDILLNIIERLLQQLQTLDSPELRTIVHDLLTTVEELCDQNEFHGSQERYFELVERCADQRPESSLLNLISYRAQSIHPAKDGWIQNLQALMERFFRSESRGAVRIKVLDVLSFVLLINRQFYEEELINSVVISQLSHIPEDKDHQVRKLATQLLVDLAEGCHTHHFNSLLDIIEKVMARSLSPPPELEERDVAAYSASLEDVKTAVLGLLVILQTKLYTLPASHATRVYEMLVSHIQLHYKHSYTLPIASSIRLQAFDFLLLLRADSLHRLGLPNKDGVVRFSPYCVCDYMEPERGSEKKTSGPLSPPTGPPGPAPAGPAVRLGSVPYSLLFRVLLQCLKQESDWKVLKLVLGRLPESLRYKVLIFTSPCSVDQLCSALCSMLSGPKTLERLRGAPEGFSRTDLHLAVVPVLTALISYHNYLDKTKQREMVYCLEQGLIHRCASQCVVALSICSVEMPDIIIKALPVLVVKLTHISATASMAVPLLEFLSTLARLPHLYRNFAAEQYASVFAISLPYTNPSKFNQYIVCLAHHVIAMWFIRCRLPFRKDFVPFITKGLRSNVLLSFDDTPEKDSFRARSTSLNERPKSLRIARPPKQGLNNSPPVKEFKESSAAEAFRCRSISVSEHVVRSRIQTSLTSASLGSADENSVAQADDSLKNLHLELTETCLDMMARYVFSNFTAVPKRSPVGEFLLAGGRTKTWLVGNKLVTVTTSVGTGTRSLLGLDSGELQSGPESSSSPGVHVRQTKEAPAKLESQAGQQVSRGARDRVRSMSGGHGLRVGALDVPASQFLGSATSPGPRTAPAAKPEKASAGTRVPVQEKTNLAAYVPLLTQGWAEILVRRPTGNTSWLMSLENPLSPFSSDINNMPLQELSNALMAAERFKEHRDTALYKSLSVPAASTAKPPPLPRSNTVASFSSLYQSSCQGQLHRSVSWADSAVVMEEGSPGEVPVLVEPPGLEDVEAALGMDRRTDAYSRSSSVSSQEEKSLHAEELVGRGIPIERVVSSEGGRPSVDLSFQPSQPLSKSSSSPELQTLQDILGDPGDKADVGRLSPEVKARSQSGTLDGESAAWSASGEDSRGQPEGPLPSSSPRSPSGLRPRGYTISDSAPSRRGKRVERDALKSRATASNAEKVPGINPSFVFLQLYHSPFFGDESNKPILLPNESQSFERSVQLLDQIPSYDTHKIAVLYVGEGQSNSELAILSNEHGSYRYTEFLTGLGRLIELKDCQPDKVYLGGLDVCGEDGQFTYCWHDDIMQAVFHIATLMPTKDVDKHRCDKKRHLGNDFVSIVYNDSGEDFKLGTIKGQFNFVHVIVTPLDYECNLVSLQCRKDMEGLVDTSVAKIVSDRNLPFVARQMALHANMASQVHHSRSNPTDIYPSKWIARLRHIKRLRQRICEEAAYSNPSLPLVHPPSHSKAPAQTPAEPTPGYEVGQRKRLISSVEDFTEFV
Sequence of UniProt Q96DX7 (Q96DX7 whole entry, looked up): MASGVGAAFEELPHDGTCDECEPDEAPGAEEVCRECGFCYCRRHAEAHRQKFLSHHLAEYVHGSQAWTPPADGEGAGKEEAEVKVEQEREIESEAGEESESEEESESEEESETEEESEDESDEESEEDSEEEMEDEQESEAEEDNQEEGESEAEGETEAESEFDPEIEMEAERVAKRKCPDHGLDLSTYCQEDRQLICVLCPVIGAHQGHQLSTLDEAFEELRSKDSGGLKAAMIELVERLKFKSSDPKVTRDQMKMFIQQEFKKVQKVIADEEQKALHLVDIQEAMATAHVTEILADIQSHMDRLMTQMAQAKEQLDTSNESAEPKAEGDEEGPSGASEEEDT
Sequence of UniProt Q9BQB6 (Q9BQB6 whole entry, looked up): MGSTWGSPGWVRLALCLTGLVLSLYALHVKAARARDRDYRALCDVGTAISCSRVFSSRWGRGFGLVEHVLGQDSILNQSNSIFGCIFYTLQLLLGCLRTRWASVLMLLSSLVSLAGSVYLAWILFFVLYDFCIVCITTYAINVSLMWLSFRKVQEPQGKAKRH
Sequence of UniProt Q7Z3V4 (Q7Z3V4 whole entry, looked up): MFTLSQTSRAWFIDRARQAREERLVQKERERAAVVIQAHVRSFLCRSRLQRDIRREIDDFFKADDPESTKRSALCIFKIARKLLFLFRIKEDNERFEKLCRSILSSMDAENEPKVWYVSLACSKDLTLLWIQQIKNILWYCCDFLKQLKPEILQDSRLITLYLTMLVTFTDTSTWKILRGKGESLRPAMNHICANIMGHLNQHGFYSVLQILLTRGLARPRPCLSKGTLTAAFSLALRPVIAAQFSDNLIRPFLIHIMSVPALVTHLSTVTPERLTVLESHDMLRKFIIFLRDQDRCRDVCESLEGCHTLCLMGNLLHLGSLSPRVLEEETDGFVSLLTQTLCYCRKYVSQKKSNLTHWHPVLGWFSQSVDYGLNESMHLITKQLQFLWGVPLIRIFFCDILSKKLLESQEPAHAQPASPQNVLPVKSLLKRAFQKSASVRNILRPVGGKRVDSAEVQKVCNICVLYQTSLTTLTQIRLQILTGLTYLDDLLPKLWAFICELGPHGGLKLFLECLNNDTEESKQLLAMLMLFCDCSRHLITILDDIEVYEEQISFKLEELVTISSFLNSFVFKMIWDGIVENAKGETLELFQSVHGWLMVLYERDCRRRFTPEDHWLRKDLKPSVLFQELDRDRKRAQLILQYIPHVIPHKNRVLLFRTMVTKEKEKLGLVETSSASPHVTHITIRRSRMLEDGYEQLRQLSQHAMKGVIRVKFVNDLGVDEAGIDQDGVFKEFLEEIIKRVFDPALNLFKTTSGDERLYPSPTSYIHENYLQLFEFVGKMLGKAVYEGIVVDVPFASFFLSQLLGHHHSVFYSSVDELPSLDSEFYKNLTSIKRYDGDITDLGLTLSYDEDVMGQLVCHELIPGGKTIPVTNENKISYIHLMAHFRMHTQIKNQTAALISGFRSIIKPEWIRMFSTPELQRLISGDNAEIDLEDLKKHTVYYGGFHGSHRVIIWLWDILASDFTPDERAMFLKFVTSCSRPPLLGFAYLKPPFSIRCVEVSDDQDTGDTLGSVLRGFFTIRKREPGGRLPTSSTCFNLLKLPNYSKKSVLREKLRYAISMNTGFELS
Sequence of UniProt Q5BJH2 (Q5BJH2 whole entry, looked up): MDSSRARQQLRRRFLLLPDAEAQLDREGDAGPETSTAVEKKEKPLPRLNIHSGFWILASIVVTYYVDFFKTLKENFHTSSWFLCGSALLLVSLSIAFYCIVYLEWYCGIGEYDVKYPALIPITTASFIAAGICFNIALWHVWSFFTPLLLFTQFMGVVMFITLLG
Sequence of UniProt A6NIH7 (A6NIH7 whole entry, looked up): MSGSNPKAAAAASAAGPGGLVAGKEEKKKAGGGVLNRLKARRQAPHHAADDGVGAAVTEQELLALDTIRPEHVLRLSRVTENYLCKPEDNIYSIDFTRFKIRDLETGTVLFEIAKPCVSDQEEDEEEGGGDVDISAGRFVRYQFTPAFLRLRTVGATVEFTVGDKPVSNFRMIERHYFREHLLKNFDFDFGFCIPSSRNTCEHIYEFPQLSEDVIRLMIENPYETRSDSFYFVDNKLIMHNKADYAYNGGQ
Sequence of UniProt Q9NX01 (Q9NX01 whole entry, looked up): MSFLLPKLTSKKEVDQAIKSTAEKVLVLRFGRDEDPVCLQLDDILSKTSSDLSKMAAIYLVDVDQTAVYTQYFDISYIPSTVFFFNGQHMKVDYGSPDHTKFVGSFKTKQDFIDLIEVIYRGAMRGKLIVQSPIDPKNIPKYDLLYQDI
Sequence of UniProt Q9UBK9 (Q9UBK9 whole entry, looked up): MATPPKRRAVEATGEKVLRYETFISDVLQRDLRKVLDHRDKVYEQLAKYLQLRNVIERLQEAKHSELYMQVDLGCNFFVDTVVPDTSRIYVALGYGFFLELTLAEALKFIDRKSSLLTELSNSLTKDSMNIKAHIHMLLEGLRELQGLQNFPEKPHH
Sequence of UniProt Q99757 (Q99757 whole entry, looked up): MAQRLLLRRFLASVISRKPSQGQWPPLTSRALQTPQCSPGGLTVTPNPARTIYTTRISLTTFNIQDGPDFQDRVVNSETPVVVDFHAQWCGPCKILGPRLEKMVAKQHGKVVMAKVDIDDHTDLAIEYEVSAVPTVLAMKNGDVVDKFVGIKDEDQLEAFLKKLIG

Row | Target | log2 fold change
1 | UXT isoform 2 (UniProt Q9UBK9) | -0.074
2 | TMEM128 (UniProt Q5BJH2) | -0.054
3 | VWA3B isoform 6 (UniProt Q502W6) | 0
4 | TMEM164 (UniProt Q5U3C3) | -0.047
5 | TXN2 (UniProt Q99757) | 0.036
6 | WDR37 isoform 2 (UniProt Q9Y2I8) | -0.138
7 | UBA52 (UniProt P62987) | -0.16
8 | U2AF1L5 (UniProt P0DN76) | -0.036
9 | TRIM44 (UniProt Q96DX7) | 0.015
10 | USP15 (UniProt Q9Y4E8) | 0.027
11 | UTP3 (UniProt Q9NQZ2) | -0.048
12 | TTC33 (UniProt Q6PID6) | -0.189
13 | WDR75 (UniProt Q8IWA0) | -0.053
14 | UFD1 isoform 1 (UniProt Q92890) | 0.106
15 | TXNL4B (UniProt Q9NX01) | -0.04
16 | TMEM189-UBE2V1 (UniProt I3L0A0) | -0.003
17 | WARS1 (UniProt G3V277) | -0.043
18 | UNC119B (UniProt A6NIH7) | -0.017

Row | Target | log2 fold change
19 | TSEN2 (UniProt Q8NCE0) | -0.02
20 | UCHL5 isoform 3 (UniProt Q9Y5K5) | -0.213
21 | TMEM184C (UniProt Q9NVA4) | 0.028
22 | TMEM106B (UniProt Q9NUM4) | 0.019
23 | UBIAD1 (UniProt Q9Y5Z9) | 0.015
24 | UBE4A isoform 2 (UniProt Q14139) | 0.01
25 | UCHL5 (UniProt Q9Y5K5) | 0.053
26 | VPS33B (UniProt Q9H267) | -0.02
27 | VPS33A (UniProt Q96AX1) | -0.021
28 | VPS18 (UniProt Q9P253) | -0.004
29 | VKORC1 (UniProt Q9BQB6) | -0.325 (active)
30 | TNFRSF8 (UniProt P28908) | -0.005
31 | TXNRD1 (UniProt Q16881) | 0.039
32 | WDCP (UniProt Q9H6R7) | -0.023
33 | TSC2 (UniProt P49815) | -0.139
34 | TNPO3 (UniProt Q9Y5L0) | 0.003
35 | UBE3B (UniProt Q7Z3V4) | 0.007
36 | TMEM179B (UniProt Q7Z7N9) | 0.027
